# Assay results from PubChem BioAssay (NCATS).
# Unmarked numbers belong to inactive results. Records with an inconclusive call do not appear. A call without a number means that no potency is given here. The source made the active and inactive calls. Calls come from the whole dose curve; as a rule, active = well fitted curve in the direction sought with a large enough effect; inconclusive = small, poorly fitted or top-dose-only effect, or another doubt; inactive = no such curve, though single readings can be large; an effect the other way counts as inactive or inconclusive.
# Key:
# [1] = tested on: Zika virus NS2B-NS3 protease; test: Primary screen GU AMC qHTS for Zika virus inhibitors (AID 1347154); note: nearly all actives have a fitted effect of over 70% in size; note: potency is the fitted concentration of half-maximal effect
# Method in brief: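 Fluorogenic AMC-substrate cleavage by noncovalent NS2B-NS3 protease complex (25 nM, pH 8.0 Tris buffer with Tween 20) followed for 15 minutes at room temperature (~20% conversion). Percent inhibition from ex340/em450 signal change, fitted by 4-parameter Hill equation.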
# [2] = tested on: Zika virus NS2B-NS3 protease (unlinked complex); test: Primary screen GU Rhodamine qHTS for Zika virus inhibitors: Unlinked NS2B-NS3 protease assay (AID 1347159); note: nearly all actives have a fitted effect of over 60% in size; note: potency is the fitted concentration of half-maximal effect
# Method in brief: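 Compounds, tested up to 114 microM, were incubated for 15 minutes with 25 nM unlinked NS2B-NS3 protease at pH 8.0. Cleavage of 1.5 microM Rhodamine110 substrate was then followed by fluorescence for 15 minutes.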
# [3] = tested on: Zika virus NS2B-NS3 protease (linked construct); test: Primary screen NINDS Rhodamine qHTS for Zika virus inhibitors (AID 1347160); details: outcome: dose series up to 57.1 µM unless noted; note: nearly all actives have a fitted effect of over 55% in size
# Method in brief: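 Percent inhibition, normalized to uninhibited and enzyme-free controls, is fitted to a 4-parameter Hill equation. Fluorescence change comes from a 15-min cleavage of 1.5 microM bis-peptide Rhodamine110 substrate by 25 nM linked NS2B-NS3 at room temperature.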
# [4] = qHTS to identify inhibitors of the type 1 interferon - major histocompatibility complex class I in skeletal muscle: primary screen against the NCATS Pharmaceutical Collection (AID 1347407);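 note: luminescence of HiBiT knocked into endogenous HLA-B as interferon-induced MHC class I level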
# Method in brief: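 Immortalized human myoblasts (C25cl48) with HiBiT knocked into endogenous HLA-B*08:01 were stimulated with 4 ng/ml IFN-beta and treated with compounds (8-point, 1:5, top 46 uM final) for 24 h at 37 C; HiBiT lytic luminescence read.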
# [5] = target: Protein phosphatase 1D (Homo sapiens) (UniProt O15297); test: RapidFire Mass Spectrometry qHTS Assay for Modulators of WT P53-Induced Phosphatase 1 (WIP1) (AID 1347424);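 note: amount of dephosphorylated VEPPL-S-QETFS peptide product formed by WIP1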
# Method in brief: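 10 nM WIP1 + cpd, 1 h RT; + 2 uM VEPPL-pS-QETFS, 5 min RT; stop 0.5% formic acid; labelled product standard 1 uM; RapidFire MS. Buffer 50 mM Tris pH 7.5, 30 mM MgCl2, 1 mM TCEP.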
# [6] = target: Protein phosphatase 1D (Homo sapiens) (UniProt O15297); test: Rhodamine-PBP qHTS Assay for Modulators of WT P53-Induced Phosphatase 1 (WIP1) (AID 1347425)
# Method in brief: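 Steps: enzyme with Rh-PBP sensor and compounds, room-temperature incubation of 1 hr, baseline read, addition of VEPPL-pS-QETFS (10 uM final), kinetic fluorescence reads at 525/598 nm. Activity equals final minus baseline signal.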
# [7] = target: Lysine-specific demethylase 5B (Homo sapiens) (UniProt Q9UGL1); test: Optimization screen for KDM5B Histone Demethylases FDH coupled qHTS against the LOPAC library (AID 1347166); details: KDM5B demethylation, FDH-coupled NADH fluorescence (FDH is formaldehyde dehydrogenase); at 57.5 µM (top of the series)
# Method in brief: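 KDM5BDeltaAP (200nM final) preincubated 10 min with compound, then 12.5uM H3K4Me3, 25uM a-ketoglutarate, ascorbate, Fe(II), NAD+ and FDH added; 50mM HEPES pH 7.5, 0.01% Tween-20. NADH fluorescence (340/450 nm) change over 30 min, room temperature.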
# [8] = qHTS to identify inhibitors of the type 1 interferon - major histocompatibility complex class I in skeletal muscle: primary screen against the NCATS LOPAC collection (AID 1347405);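 note: lytic HiBiT luminescence reporting HLA-B protein level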
# Method in brief: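 CRISPR-engineered immortalized human myoblasts (C25cl48) with HiBiT fused to endogenous HLA-B*08:01, stimulated with 4 ng/ml IFN-beta. LOPAC compounds tested as a 7-point 1:4.3 titration (top 46 uM final), 24 h at 37 C; lytic HiBiT luminescence read.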
# [9] = qHTS for inhibitors of adenylyl cyclases using a fission yeast platform: a pilot screen against the NCATS LOPAC library (AID 1347410)
# Method in brief: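 S. pombe CHP2027 (AC9-GNAS-PDE4D2) carrying a PKA-repressed fbp1-GFP reporter was exposed to LOPAC compounds (final up to 57 µM) for 18 h at 30C in the dark, in EMM with histidine, lysine and uracil; GFP gain-of-signal read by laser scanning cytometry.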
# [10] = qHTS to identify inhibitors of the type 1 interferon - major histocompatibility complex class I in skeletal muscle: primary screen against the NCATS Mechanism Interrogation Plate v5.0 (MIPE) Libary (AID 1347411); note: nearly all actives have a fitted effect of over 65% in size; note: potency is the fitted concentration of half-maximal effect
# Method in brief: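 Immortalized human myoblasts (C25cl48) with HiBit knocked into endogenous HLA-B*08:01 were stimulated with 4 ng/ml IFN-beta and given compounds in 11-point 1:3 titration from 46 uM. After 24 h at 37 C, lytic HiBiT luminescence was read.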
# [11] = Validation qHTS assay for inhibitors of Activation Induced Cytidine Deaminase (AID): UDG Counterscreen signal (AID 1347427)
# Method in brief: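 Counterscreen read of UDG activity (2 U/mL, 4/3x) in the FRET deamination format with AID (1 uM, 4/3x), DJC20/DJC23 substrates (250 nM, 4x), 4 h at room temperature. NaOH stop, fluorescence at 560 ex/665 em.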
# [12] = Confirmatory screen NINDS Rhodamine qHTS for Zika virus inhibitors (AID 1347161); note: nearly all actives have a fitted effect of over 60% in size; note: potency is the fitted concentration of half-maximal effect
# Method in brief: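 In 10 mM Tris-HCl pH 8.0 containing 0.01% Tween 20, linked NS2B-NS3 protease (25 nM final) is exposed to test compounds for 15 min. Cleavage of 1.5 microM Rhodamine110 substrate is tracked by fluorescence over 15 min.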
# [13] = Vero cells viability qHTS for Zika virus inhibitors (AID 1347167); note: potency is the fitted concentration of half-maximal effect
# Method in brief: (§1)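 Compounds were tested in concentration series on cells grown in DMEM containing 4% FBS. After 24 to 48 hours, cellular ATP was measured by luminescence with CellTiter Glo.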
# [14] = HepG2 cells viability qHTS for Zika virus inhibitors (AID 1347168); note: potency is the fitted concentration of half-maximal effect
# Method in brief: as §1
# [15] = tested on: Zika virus NS2B-NS3 protease (unlinked complex); test: Confirmatory screen GU AMC qHTS for Zika virus inhibitors (AID 1347153); note: nearly all actives have a fitted effect of over 70% in size
# Method in brief: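 Unlinked enzyme 25 nM, Tris pH 8.0/0.01% Tween 20; cpd 15 min RT, dark; + AMC substrate 10 µM (Km 18.3 µM); 340/450 nm read at t0 and 15 min; % inhibition → 4-param fit.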
# [16] = Tertiary RLuc qRT-PCR qHTS assay for Zika virus inhibitors (AID 1347169); note: top concentration of the series differs between compounds; nearly all actives have a fitted effect of over 55% in size
# Method in brief: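 Vero cells (1,000 per well) plated overnight at 37 degrees C, treated with compound in DMSO, then infected with recombinant ZIKV-RLuc (Cambodian) at MOI 1-2 for 48-72 hrs. Live-cell Renilla luciferase substrate added; luminescence read after 1-1.5 hrs.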
# Lysine-specific demethylase 5B (Homo sapiens), sequence (Q9UGL1 whole entry, looked up): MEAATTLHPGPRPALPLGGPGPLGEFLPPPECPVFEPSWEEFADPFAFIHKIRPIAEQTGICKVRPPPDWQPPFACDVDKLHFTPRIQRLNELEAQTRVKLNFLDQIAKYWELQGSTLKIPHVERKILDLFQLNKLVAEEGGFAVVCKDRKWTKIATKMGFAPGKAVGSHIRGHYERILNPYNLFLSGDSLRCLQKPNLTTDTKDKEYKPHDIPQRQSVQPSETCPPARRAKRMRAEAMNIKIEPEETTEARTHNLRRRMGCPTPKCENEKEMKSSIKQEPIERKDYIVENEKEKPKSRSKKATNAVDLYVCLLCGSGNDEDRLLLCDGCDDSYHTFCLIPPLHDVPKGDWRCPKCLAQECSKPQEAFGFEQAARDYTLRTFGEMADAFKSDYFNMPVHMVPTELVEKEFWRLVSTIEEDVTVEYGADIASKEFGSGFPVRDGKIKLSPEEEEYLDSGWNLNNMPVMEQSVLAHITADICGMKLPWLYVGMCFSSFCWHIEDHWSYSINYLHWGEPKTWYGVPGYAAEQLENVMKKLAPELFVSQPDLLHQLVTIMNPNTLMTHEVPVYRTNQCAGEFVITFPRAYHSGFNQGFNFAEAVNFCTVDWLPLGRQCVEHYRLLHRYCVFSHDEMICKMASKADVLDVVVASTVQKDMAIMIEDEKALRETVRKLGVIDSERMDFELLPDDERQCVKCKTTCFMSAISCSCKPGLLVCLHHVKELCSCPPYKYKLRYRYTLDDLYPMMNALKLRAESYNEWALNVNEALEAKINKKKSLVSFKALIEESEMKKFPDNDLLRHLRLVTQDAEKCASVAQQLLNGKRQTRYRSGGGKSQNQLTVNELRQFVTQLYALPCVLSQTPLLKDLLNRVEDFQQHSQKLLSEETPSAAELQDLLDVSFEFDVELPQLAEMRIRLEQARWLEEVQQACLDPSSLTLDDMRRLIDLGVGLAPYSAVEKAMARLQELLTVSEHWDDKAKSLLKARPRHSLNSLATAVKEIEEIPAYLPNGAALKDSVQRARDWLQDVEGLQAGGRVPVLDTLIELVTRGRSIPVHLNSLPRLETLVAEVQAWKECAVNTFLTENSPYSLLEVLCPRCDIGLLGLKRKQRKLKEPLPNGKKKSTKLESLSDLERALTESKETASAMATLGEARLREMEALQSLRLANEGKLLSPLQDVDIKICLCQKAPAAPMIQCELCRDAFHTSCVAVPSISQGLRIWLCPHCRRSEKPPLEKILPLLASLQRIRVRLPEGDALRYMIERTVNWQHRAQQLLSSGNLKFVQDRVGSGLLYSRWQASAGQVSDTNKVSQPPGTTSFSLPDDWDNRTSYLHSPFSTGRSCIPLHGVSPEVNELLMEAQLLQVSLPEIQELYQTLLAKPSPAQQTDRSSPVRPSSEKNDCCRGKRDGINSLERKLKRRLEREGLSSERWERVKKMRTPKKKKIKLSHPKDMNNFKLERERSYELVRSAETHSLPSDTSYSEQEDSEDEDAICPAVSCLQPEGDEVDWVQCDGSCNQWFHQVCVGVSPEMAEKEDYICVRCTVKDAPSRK
# Protein phosphatase 1D (Homo sapiens), sequence (O15297 whole entry, looked up): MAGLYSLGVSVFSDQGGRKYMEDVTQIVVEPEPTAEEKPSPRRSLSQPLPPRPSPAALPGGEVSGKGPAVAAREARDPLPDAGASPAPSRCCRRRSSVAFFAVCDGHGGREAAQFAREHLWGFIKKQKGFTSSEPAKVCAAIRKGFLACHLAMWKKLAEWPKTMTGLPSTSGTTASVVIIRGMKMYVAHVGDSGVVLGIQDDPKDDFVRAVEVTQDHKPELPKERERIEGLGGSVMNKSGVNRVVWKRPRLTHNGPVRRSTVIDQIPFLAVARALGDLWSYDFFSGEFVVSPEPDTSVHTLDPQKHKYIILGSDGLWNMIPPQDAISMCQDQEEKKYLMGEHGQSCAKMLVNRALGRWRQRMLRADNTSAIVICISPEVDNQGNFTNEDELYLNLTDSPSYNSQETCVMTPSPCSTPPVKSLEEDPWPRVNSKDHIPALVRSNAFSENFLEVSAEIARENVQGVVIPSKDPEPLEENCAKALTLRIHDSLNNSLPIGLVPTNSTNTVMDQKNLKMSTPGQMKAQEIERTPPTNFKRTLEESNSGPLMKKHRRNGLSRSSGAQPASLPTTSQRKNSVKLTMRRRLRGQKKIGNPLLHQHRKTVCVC
smiles,measurement,setting,value
CN(C)CCc1c[nH]c2ccc(C[C@H]3COC(=O)N3)cc12,Potency,[1],inactive
same,Potency,[2],inactive
same,outcome,[3],inactive
same,Potency,[4],inactive
same,outcome,[5],inactive
same,outcome,[6],inactive
O=C(O)C1CCCN(CCC=C(c2ccccc2)c2ccccc2)C1 (stereo unspecified),Potency,[1],inactive
same,"activity, negative = inhibition",[7],-3.3%
same,outcome,[8],inactive
same,outcome,[9],inactive
same,Potency,[10],inactive
same,outcome,[11],inactive
CNC(=O)c1cc(Oc2ccc(NC(=O)Nc3ccc(Cl)c(C(F)(F)F)c3)cc2)ccn1,Potency,[1],inactive
same,Potency,[2],8.91 µM (active)
same,Potency,[12],25.5 µM (active)
same,Potency,[13],7.58 µM (active)
same,Potency,[14],33.9 µM (active)
same,Potency,[4],inactive
same,Potency,[10],16.5 µM (active)
same,outcome,[5],inactive
same,outcome,[6],inactive
O=C(O)CCn1c2c(c3ccccc31)C[C@H](NS(=O)(=O)c1ccc(F)cc1)CC2,Potency,[1],inactive
same,outcome,[3],inactive
same,outcome,[5],inactive
same,outcome,[6],inactive
CCCc1nc(C)c2c(=O)[nH]c(-c3cc(S(=O)(=O)N4CCN(CC)CC4)ccc3OCC)nn12,Potency,[15],inactive
same,Potency,[12],inactive
same,Potency,[13],inactive
same,Potency,[14],inactive
same,Potency,[16],inactive
same,Potency,[4],inactive
same,Potency,[10],inactive
same,outcome,[6],inactive
N[C@@H](Cc1ccc(O)c(O)c1)C(=O)O,Potency,[1],27.1 µM (active)
same,"activity, negative = inhibition",[7],0.726%
CCCCc1oc2ccc(NS(C)(=O)=O)cc2c1C(=O)c1ccc(OCCCN(CCCC)CCCC)cc1,Potency,[1],inactive
same,Potency,[2],inactive
same,outcome,[3],inactive; activator
same,outcome,[6],inactive
CCN(CC)CCn1c(=O)c(Cc2ccc(OC)cc2)nc2ccccc21,Potency,[1],inactive
same,"activity, negative = inhibition",[7],-17%
same,outcome,[8],inactive
same,outcome,[9],inactive
same,Potency,[10],inactive
same,outcome,[11],inactive
COc1cc2ncnc(Nc3cccc(Cl)c3)c2cc1OC,Potency,[1],inactive
same,Potency,[2],inactive
same,outcome,[3],inactive
same,outcome,[9],inactive
same,Potency,[10],29.4 µM (active)
same,outcome,[11],inactive
